Data from ChEMBL document CHEMBL4296182, “CO-ADD screening of NIH NCI Diversity Set V”.

These compounds were tested on Acinetobacter baumannii (assay: Antibacterial activity against Acinetobacter baumannii ATCC 19606 (CO-ADD:GN_034); MIC in CAMBH media using NBS plates, by Resazurin F(560/590)). Details: Concentration 20 uM, ASSAY_TEST Inhibition of Bacterial Growth, detection method Resazurin, Fluorescence (ex560/em590), MEDIA CAMHB, plate type 384well, CORNING #3640, time 18 hr.
Assay type: functional

Structure (SMILES) | Inhibition [%]
O=[N+]([O-])c1cc(-c2ccc([As](=O)(O)O)cc2)ccc1[As](=O)(O)O | -5.02
O=P(Oc1ccccc1)(Oc1ccccc1)c1ccccc1 | -14.38
Cc1ccccc1-n1c(/C=C\c2ccccn2)nc2ccccc2c1=O | -2.79
CSc1nc(=O)c(/N=N/c2ccc([As](=O)(O)O)cc2)c(N)[nH]1 | 10.89
COc1ccc2c(c1)C13CCN(C)C(C2)C1CCC1(C3)OCCO1 (centres undefined) | 10.92
CCCC(=O)N(C)C1=Nc2ccc(Cl)cc2C(c2ccccc2)=[N+]([O-])C1 | 1.65
O=P(OC1=CCCCC1)(c1ccccc1)c1ccccc1 | -7.09
O=C(Nc1ccc(F)cc1)Oc1cccnc1O | 2.12
CC(C)(C)c1cc(C=C(C#N)C#N)cc(C(C)(C)C)c1O [TYRPHOSTIN A9] | -9.85
SC1=NC2(CCCCC2)NC12CCCCC2 | 6.83
Cc1ncc([N+](=O)[O-])n1CCOC(N)=O [BAMNIDAZOLE] | -5.43
C=CCNC(=S)Nc1ccc(OC(=O)Nc2ccc(Cl)c(Cl)c2)cc1 | 4.81
CC(C)CC(NC=O)C(=O)O.COc1cc2c(cc1OC)C13CCN4CC5=CCOC6CC(=O)N2C1C6C5CC43 (centres undefined) | -2.08
CN(C)C1CCc2[nH]c3c(F)cc(F)cc3c2C1 (centres undefined) [FLUCINDOLE] | 9.46
C1CC2NCCC3NCCC(N1)N32 (centres undefined) | -9.44
CCN1CCc2ccccc2C1 | -13.05

Structure (SMILES) | Inhibition [%]
c1ccc(C2NCCc3[nH]cnc32)cc1 (centres undefined) | -8.45
CN(C)P(=O)(N(C)C)N1CC1 | -2.37
O=C1/C(=C\c2ccccc2)C2OCC=C3CN4CCC56c7ccccc7N1C5C2C3CC46 (centres undefined) | -0.22
CN1CCN(c2nc(N)c(Br)c(Cl)n2)CC1 | 10.68
FCCN(CCF)c1cccc(Cl)c1 | -11.77
CN1CCC(c2c[nH]c3ccccc23)C1 (centres undefined) | 1.97
CCN1CC2C3CCC(C)(O3)C2C1 (centres undefined) | -6.99
COc1ccc(CCNC2(C#N)CCCCC2)cc1OC | -11.77
COc1ccc2c(c1O)[C@]13CCN(C)[C@H](C2)[C@@H]1CCC(=O)C3 | -13.17
COc1ccc2c(c1)NP(=S)(Oc1ccccc1)N2 (centres undefined) | 7.67
O=C1C[C@@H]2OCC=C3C[N+]4([O-])CC[C@]56c7ccccc7N1[C@H]5[C@H]2[C@H]3C[C@@H]64 (some centres undefined) | -14.45
NC=C1C(=O)N(c2ccccc2)C(=O)N(c2ccccc2)C1=O | 5.08
CN1CCCC1c1ccc(O)nc1 (centres undefined) | -7.12
C[C@H]1[C@H](C)N1CC(O)Cn1ccnc1[N+](=O)[O-] (some centres undefined) | 7.84
C[C@H]1CC[C@H]2NCCN[C@H]2C1 | -12.82
Cc1ccccc1NC(=O)Oc1cccc(OC(=O)c2ccccc2)c1 | 5.34

The compounds below were run on Escherichia coli (assay: Antibacterial activity against Escherichia coli ATCC 25922 (CO-ADD:GN_001); MIC in CAMBH media using NBS plates, by Resazurin F(560/590)). Details: Concentration 20 uM, ASSAY_TEST Inhibition of Bacterial Growth, detection method Resazurin, Fluorescence (ex560/em590), MEDIA CAMHB, plate type 384well, CORNING #3640, time 18 hr.
Assay type: functional

Structure (SMILES) | Inhibition [%]
O=[N+]([O-])c1cc(-c2ccc([As](=O)(O)O)cc2)ccc1[As](=O)(O)O | 9.73
O=P(Oc1ccccc1)(Oc1ccccc1)c1ccccc1 | 1.1
Cc1ccccc1-n1c(/C=C\c2ccccn2)nc2ccccc2c1=O | 7.76
CSc1nc(=O)c(/N=N/c2ccc([As](=O)(O)O)cc2)c(N)[nH]1 | 7.88
COc1ccc2c(c1)C13CCN(C)C(C2)C1CCC1(C3)OCCO1 (centres undefined) | 9.14
CCCC(=O)N(C)C1=Nc2ccc(Cl)cc2C(c2ccccc2)=[N+]([O-])C1 | -7.17
O=P(OC1=CCCCC1)(c1ccccc1)c1ccccc1 | 6.17
O=C(Nc1ccc(F)cc1)Oc1cccnc1O | 1.72
CC(C)(C)c1cc(C=C(C#N)C#N)cc(C(C)(C)C)c1O [TYRPHOSTIN A9] | 13.03
SC1=NC2(CCCCC2)NC12CCCCC2 | -0.29
Cc1ncc([N+](=O)[O-])n1CCOC(N)=O [BAMNIDAZOLE] | 15.41
C=CCNC(=S)Nc1ccc(OC(=O)Nc2ccc(Cl)c(Cl)c2)cc1 | 5.81
CC(C)CC(NC=O)C(=O)O.COc1cc2c(cc1OC)C13CCN4CC5=CCOC6CC(=O)N2C1C6C5CC43 (centres undefined) | 1.33
CN(C)C1CCc2[nH]c3c(F)cc(F)cc3c2C1 (centres undefined) [FLUCINDOLE] | 1.82
C1CC2NCCC3NCCC(N1)N32 (centres undefined) | 11.78
CCN1CCc2ccccc2C1 | 15.08

Structure (SMILES) | Inhibition [%]
c1ccc(C2NCCc3[nH]cnc32)cc1 (centres undefined) | -9.57
CN(C)P(=O)(N(C)C)N1CC1 | 15.32
O=C1/C(=C\c2ccccc2)C2OCC=C3CN4CCC56c7ccccc7N1C5C2C3CC46 (centres undefined) | 16.65
CN1CCN(c2nc(N)c(Br)c(Cl)n2)CC1 | 2.4
FCCN(CCF)c1cccc(Cl)c1 | 4.68
CN1CCC(c2c[nH]c3ccccc23)C1 (centres undefined) | -8.69
CCN1CC2C3CCC(C)(O3)C2C1 (centres undefined) | 12.74
COc1ccc(CCNC2(C#N)CCCCC2)cc1OC | 4.72
COc1ccc2c(c1O)[C@]13CCN(C)[C@H](C2)[C@@H]1CCC(=O)C3 | 7.37
COc1ccc2c(c1)NP(=S)(Oc1ccccc1)N2 (centres undefined) | -4.02
O=C1C[C@@H]2OCC=C3C[N+]4([O-])CC[C@]56c7ccccc7N1[C@H]5[C@H]2[C@H]3C[C@@H]64 (some centres undefined) | 1.56
NC=C1C(=O)N(c2ccccc2)C(=O)N(c2ccccc2)C1=O | 6.01
CN1CCCC1c1ccc(O)nc1 (centres undefined) | 16.87
C[C@H]1[C@H](C)N1CC(O)Cn1ccnc1[N+](=O)[O-] (some centres undefined) | -2.75
C[C@H]1CC[C@H]2NCCN[C@H]2C1 | 14.31
Cc1ccccc1NC(=O)Oc1cccc(OC(=O)c2ccccc2)c1 | 4.68
